Experimental data published in PubChem BioAssay.
Several values for one entry are separate records, joined by “and”; a condition that tells them apart may be missing. Equal entries are not always repeated. Activity calls are given as the source filed them. Unless noted, how the calls were made is not given here.

Assays:
[1] = antimalarial activity against Dd2 strain (AID 2302;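 active means growth inhibition above 50% at the single 2 µM test dose, taken to imply half-maximal potency below 2 µM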;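 further: 0% = DMSO untreated growth and 100% = chloroquine plus artemisinin killed control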); conditions: P. falciparum Dd2 in RBCs, LDH growth readout, 72 h; at 2 µM; stronger effect = higher value
[2] = human hepatoma cell viability loss – ATP luminescence, cytotoxicity control for P. falciparum antimalarial project, primary screen (AID 2303;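 active means inhibition above 50%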;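 further: 0% = DMSO wells and 100% = digitonin-killed cells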); conditions: HepG2 viability, 24-48 h, at 10 µM, stronger effect = higher value
[3] = target: L-lactate dehydrogenase (Plasmodium falciparum (isolate CDC / Honduras)) (UniProt Q27743); experiment: PfLDH activity inhibition – cell lysate, 3D7 strain, counter-screen for P. falciparum growth inhibition project (AID 2304);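 further: 0% = vehicle and 100% = reference inhibitor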; conditions: P. falciparum 3D7 crude extract, LDH APAD/NBT absorbance; at 2 µM; stronger effect = higher value
L-lactate dehydrogenase (Plasmodium falciparum (isolate CDC / Honduras)), sequence (Q27743 whole entry, looked up): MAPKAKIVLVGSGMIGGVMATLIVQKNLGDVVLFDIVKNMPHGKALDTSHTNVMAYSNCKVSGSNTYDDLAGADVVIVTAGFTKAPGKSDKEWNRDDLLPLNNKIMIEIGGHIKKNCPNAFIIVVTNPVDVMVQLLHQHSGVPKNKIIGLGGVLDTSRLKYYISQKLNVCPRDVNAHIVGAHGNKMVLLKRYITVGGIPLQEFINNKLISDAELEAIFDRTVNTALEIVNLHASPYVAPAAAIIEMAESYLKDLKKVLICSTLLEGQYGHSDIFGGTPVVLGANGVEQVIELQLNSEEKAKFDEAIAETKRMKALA

[4] = inhibition of 3D7 malaria parasite growth – strain 3D7 (AID 2306);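 further: 0% = DMSO wells and 100% = chloroquine plus artemisinin control wells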; conditions: P. falciparum 3D7 erythrocytic growth, LDH absorbance, 72 h; at 2 µM; stronger effect = higher value
[5] = compounds altering viability of human ES cells (AID 493140); conditions: human embryonic stem cell survival screen; stronger effect = higher value;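 further: cells exposed to compounds for four days before counting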
[6] = P. berghei load reduction in hepatocytes – cell-based, HepG2, luciferase luminescence, HepG2 viability, primary screen (AID 624349; in the data active means parasite load remaining mostly below about 12%, no sharp cut-off; inactive means mostly above about 10%;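 further: 100% = mean of DMSO negative control wells on the same plate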); conditions: P. berghei liver stage in HepG2, luciferase luminescence, concentration not given here; parasite load remaining: stronger effect = lower value; viability: measured here: HepG2 viability without parasites
[7] = Wnt pathway potentiators raising nuclear beta-catenin – imaging, WNT3A-conditioned medium, mouse C2C12, NPC library, primary screen (AID 1117326; in the data active means nuclear beta-catenin stimulation mostly above about 4.2%, no sharp cut-off; inactive means mostly below about 10%); conditions: stronger effect = higher value
[8] = glutamate transport activators, MN-1 cells, MN-1 cell line (AID 1612); conditions: MN-1 motor neuron cells, stronger effect = higher value;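 further: tested at 1 µM final; 0% = mean of DMSO vehicle wells on each plate; positive means more glutamate uptake than control and negative means less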
[9] = 75Q-TubH aggregate inhibition, S. cerevisiae, yeast (AID 1616); conditions: S. cerevisiae 75Q-TubH polyglutamine aggregation suppression; stronger effect = higher value
[10] = compounds altering circadian rhythm period length – cell-based, LOPAC library, luminescence reporter (AID 2774); conditions: circadian reporter cells, at 7 µM, actives lie on both sides;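 further: values are relative to mean of DMSO wells on each plate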
[11] = tested on: Hepatitis C virus NS3 helicase; experiment: blockers of NS3h binding to ssDNA – biochemical, fluorescence polarization, LOPAC1280 library, primary screen (AID 687035; in the data active means inhibition above about 37%); conditions: Purified HCV NS3 helicase, Cy5-dT15 ssDNA binding fluorescence polarization; stronger effect = higher value; concentration not given here
[12] = compounds altering Cy5-DNA-NS3h complex signal – biochemical, LOPAC1280, artefact control for HCV NS3 helicase inhibitor project (AID 687037); conditions: Cy5-DNA-NS3h complex fluorescence interference counterscreen

Row | SMILES | growth inhibition [1] | inhibition [2] | inhibition [3] | growth inhibition [4] | survival [5] | parasite load remaining [6] | viability [6] | nuclear beta-catenin stimulation ([7]; at 10 µM) | nuclear beta-catenin stimulation ([7]; stimulation, at 2 µM) [%] | glutamate uptake change [8] [%] | aggregation suppression score [9] | period change [10] | inhibition [11] | fluorescence ratio (interference) [12]
1 | CCCCc1ccc2nc(NC(=O)OC)[nH]c2c1 | 1% (inactive) | 26% (inactive) | -3% (inactive) | 98% (active) | 1 (inactive) | 83.6% (inactive) | 85.5% | 81.2% (active) | 61.1 |  |  |  |  | 
2 | CCCCCCOc1ccccc1C(N)=O |  |  |  |  |  | 151% (inactive) | 88.6% | 2.2% (inactive) | -1 | 0.56 | 0.156 |  |  | 
3 | COC(=O)[C@@H]1[C@H]2C[C@H]3c4[nH]c5ccccc5c4CCN3C[C@@H]2CC[C@@H]1O |  |  |  |  | 8.25 (inactive) | 80.6% (inactive) and 73.2% (inactive) and 41.3% (inactive) | 101% and 81.3% and 96.5% | 1% (inactive) | 0.4 |  |  | 0.095 h (inactive) | 0% (inactive) | 1.1 (inactive)
4 | COc1cc2c(cc1OC)-c1cc(=Nc3c(C)cc(C)cc3C)n(C)c(=O)n1CC2 | 29% (inactive) | 14% (inactive) | 0% (inactive) | 92% (active) |  | 22.9% (inactive) | 56.5% | 1.1% (inactive) | -0.6 |  |  | 0.41 h (inactive) | 1% (inactive) | 0.9 (inactive)
5 | CCCCC(CC)CN=C(N)NC(N)=NCCCCCCN=C(N)NC(N)=NCC(CC)CCCC (centres undefined) |  |  |  |  | 0.25 (inactive) | -0.04% (inactive) and -6.78% (inactive) | 41.3% and 33.2% | -3.7% (inactive) | -1.8 | -50.4 | -0.456 |  |  | 
6 | CC[N+](C)(C)Cc1ccccc1Br |  |  |  |  | 6.92 (inactive) | 80.1% (inactive) | 101% | -0.9% (inactive) | 0.3 |  |  | 0.095 h (inactive) |  | 
7 | O=C(Nc1cccc(C2=NCCN2)c1)Nc1cccc(C2=NCCN2)c1 | 99% (active) | 16% (inactive) | 7% (inactive) | 98% (active) |  |  |  | 1.5% (inactive) | 4.9 |  |  |  |  | 
8 | CC(=O)OC/C=C(C)/C=C/C=C(C)/C=C/C1=C(C)CCCC1(C)C |  |  |  |  |  | 135% (inactive) and 40.4% (inactive) | 96.6% and 98.5% | 3.8% (inactive) | 3.9 | -12.9 | 0.917 |  |  | 
9 | CN1CCC(=C2c3ccccc3Sc3ccccc32)CC1 |  |  |  |  | 12.3 (inactive) | 16.9% (inactive) and 99.5% (inactive) and 91.2% (inactive) | 43.6% and 70.3% and 91.9% | -0.1% (inactive) | 1.3 | 7.96 | 1.3 |  |  | 
10 | Cc1scc2c1N(C(=O)CN1CCN(C)CC1)c1ccccc1NC2=O |  |  |  |  | 11.3 (inactive) | 42.9% (inactive) and 96% (inactive) and 50.1% (inactive) | 49.7% and 86.8% and 142% | 1% (inactive) | 1.6 |  |  | 0.165 h (inactive) | -3% (inactive) | 1 (inactive)
